Data on 32 molecules can be found in PubChem BioAssay AID720706 (Broad Institute, 2013).

In all, about 350,000 compounds went through this assay and about 5,500 (1.6%) were called active.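 Rule for the calls: active = significant combined selectivity score with lowered wild-type GFP, culture density cut under 30%, mutant RFP and density less affected; inactive = any of these conditions unmet.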 The entries come from a sample that favours actives as a whole.

The test can be described thus: reduced GFP signal of wild-type E. coli, primary screen, bacterial rRNA inhibitor project, GFP/RFP fluorescence, OD600, single point (AID 720706). The note with it: E. coli WT GFP vs humanized-ribosome RFP mutants, 24 h; GFP signal change (wild-type ribosome): stronger effect = lower value, DMSO median 0, no signal -100; OD600 change: measured here: OD600 growth, DMSO median 0, no signal -100; RFP signal change: measured here: RFP humanized mutant strains, DMSO median 0, no signal -100, concentration not given here.
Consider `CCOC(=O)CNC(=O)/C(=C\c1ccc(F)cc1)NC(=O)c1ccccc1`, for which the GFP signal change (wild-type ribosome) was 7.79% (inactive), the OD600 change turned out to be 7.99% and the RFP signal change is -0.754%.

Regarding `CC(C)(C)n1ncc2c(=O)n(Cc3ccc(Cl)cc3)cnc21`, the GFP signal change (wild-type ribosome) was 1.17% (inactive), the OD600 change was 1.78% and the RFP signal change is -4.59%.

In the case of `CCOc1ccc(C(C)=O)cc1COC(=O)c1cnc(Cl)c(Cl)c1`, the GFP signal change (wild-type ribosome) was 4.75% (inactive), the OD600 change was 3.34% and the RFP signal change was -2.34%.

Consider `CCOc1ccc(N2C(=O)Nc3ccccc3C2(O)C(=O)NCc2ccco2)cc1` (stereo unspecified), for which the GFP signal change (wild-type ribosome) was 2.27% (inactive), the OD600 change was 2.6% and the RFP signal change is 0.0175%.

Take `N#C[C@H]1[C@@H](c2ccc(C#CC3CCCC3)cc2)[C@H](CO)N1C(=O)Nc1ccc(F)cc1`: the GFP signal change (wild-type ribosome) was -20.3% (inactive), the OD600 change is -36.1% and the RFP signal change is 20.2%.

Consider `COc1ccc(-c2n[nH]c3c2CN(C(=O)c2ccc(F)cc2)CC3)cc1`, for which the GFP signal change (wild-type ribosome) was -24% (active), the OD600 change is -10.1% and the RFP signal change was determined as -0.0738%.

`Cc1cccc(-c2ccc([C@H]3[C@H](CO)N4CCCCN(S(=O)(=O)c5cn(C)cn5)C[C@@H]34)cc2)c1`: the GFP signal change (wild-type ribosome) was 2.02% (inactive), the OD600 change was 3.81% and the RFP signal change was 1.54%.

`COc1ccc2c3c(n(C)c2c1)[C@@H](CO)N(S(C)(=O)=O)CC31CCN(C(=O)C2CCC2)CC1`: the GFP signal change (wild-type ribosome) was -4.54% (inactive), the OD600 change is -7.74% and the RFP signal change is -2.66%.

With `O=S(=O)(NCCc1ccc(F)cc1)c1cccc2cccnc12`, the GFP signal change (wild-type ribosome) is -26.1% (inactive), the OD600 change was -23% and the RFP signal change was determined as -1.09%.

Regarding `C[C@@H]1CCCCO[C@H](CN(C)C(=O)NC2CCCCC2)[C@H](C)CN([C@@H](C)CO)C(=O)c2cc(NC(=O)C3CCCCC3)ccc2O1`, the GFP signal change (wild-type ribosome) was -5.13% (inactive), the OD600 change is -0.493% and the RFP signal change was -3.14%.

In the case of `COc1ccc(OC)c(NC(=O)CSc2nc(-c3ccccc3)cc(=O)[nH]2)c1`, the GFP signal change (wild-type ribosome) was -0.85% (inactive), the OD600 change is -0.395% and the RFP signal change is -1.33%.

In the case of `Cc1noc(C)c1S(=O)(=O)Nc1ccc2c(c1)C(=O)N([C@H](C)CO)C[C@H](C)[C@H](CN(C)C(=O)CCC(F)(F)F)OCCCC[C@H](C)O2`, the GFP signal change (wild-type ribosome) was -2.98% (inactive), the OD600 change was -4.46% and the RFP signal change is 0.03%.

For the molecule `CCN(CC)C(=O)c1nc[nH]c1C(=O)N(C)Cc1ccccc1`, the GFP signal change (wild-type ribosome) was 31.5% (inactive), the OD600 change is 17.4% and the RFP signal change was found to be 2.93%.

For the molecule `Cc1ccc(NNC(=O)c2c(F)cccc2Cl)cc1Cl`, the GFP signal change (wild-type ribosome) was -32.7% (active), the OD600 change is -2.5% and the RFP signal change was -1.17%.

On to `Cc1cc(C)cc(NC(=O)c2cccc(NC(=O)C3C4CC5OC(=O)C3C5C4)c2)c1` (stereo unspecified), for which the GFP signal change (wild-type ribosome) is -21.2% (active), the OD600 change is -14.4% and the RFP signal change was 6.04%.

For the molecule `COc1ccc(CN(C)C[C@H]2OCc3cn(nn3)CCCC(=O)N([C@@H](C)CO)C[C@@H]2C)cc1`, the GFP signal change (wild-type ribosome) was -0.663% (inactive), the OD600 change was 4.94% and the RFP signal change turned out to be -1.83%.

In the case of `O=C(Nc1ccccc1F)N1CC(=O)N2[C@H](C1)[C@H](c1ccc(C#Cc3ccc(F)cc3)cc1)[C@@H]2CO`, the GFP signal change (wild-type ribosome) was -2.23% (inactive), the OD600 change was found to be -44.6% and the RFP signal change worked out at 20.2%.

Regarding `CS(=O)(=O)N1CCc2cc(C(=O)Nc3ccccc3)ccc21`, the GFP signal change (wild-type ribosome) is 5.39% (inactive), the OD600 change was 2.75% and the RFP signal change stood at 3.33%.

`C[C@@H]1CN([C@H](C)CO)C(=O)c2cc(NC(=O)NC3CCCCC3)ccc2O[C@H]1CN(C)C(=O)Nc1ccccc1`: the GFP signal change (wild-type ribosome) is 5.36% (inactive), the OD600 change was 10.1% and the RFP signal change was 2.7%.

For `O=[N+]([O-])c1ccccc1NCc1ccccc1Cl`, the GFP signal change (wild-type ribosome) is -29.2% (active), the OD600 change is -20.4% and the RFP signal change came out at -10.2%.

On to `C[C@H](O)C#Cc1cnc2c(c1)C(=O)N([C@@H](C)CO)C[C@@H](C)[C@@H](CN(C)C(=O)Cc1ccccn1)O2`, for which the GFP signal change (wild-type ribosome) was 7.53% (inactive), the OD600 change was 12.6% and the RFP signal change is -0.505%.

In the case of `O=C(Nc1nnc(Cc2ccc(Cl)cc2)s1)c1cccnc1`, the GFP signal change (wild-type ribosome) is -2.18% (inactive), the OD600 change worked out at 2.81% and the RFP signal change is -2.51%.

Turning to `COC(=O)C[C@@H]1C[C@@H]2c3cc(NC(=O)NC4CCCC4)ccc3O[C@@H]2[C@@H](CO)O1`, the GFP signal change (wild-type ribosome) was 1.15% (inactive), the OD600 change is -0.449% and the RFP signal change is -0.687%.

In the case of `O=S(=O)(Nc1ccc(O)c2ccccc12)c1ccc(OC(F)(F)F)cc1`, the GFP signal change (wild-type ribosome) was -28.6% (active), the OD600 change was -14.2% and the RFP signal change was found to be -9.13%.

On to `CCC(=O)Nc1ccc2c(c1)OC[C@H](C)N(Cc1ccccc1OC)C[C@@H](C)[C@@H](OC)CN(C)C2=O`, for which the GFP signal change (wild-type ribosome) was 0.179% (inactive), the OD600 change is 4.08% and the RFP signal change was 2.06%.

With `CCN(CC)CCN(C(=O)c1ccc(N2C(=O)CCC2=O)cc1)c1nc2cc3c(cc2s1)OCO3`, the GFP signal change (wild-type ribosome) was 4.92% (inactive), the OD600 change was -10.9% and the RFP signal change is -4.79%.

Turning to `Cc1ccc(-c2c[n+](CC(=O)Nc3ccccc3)c3n2CCC3)cc1`, the GFP signal change (wild-type ribosome) was -22.1% (active), the OD600 change is -5.22% and the RFP signal change stood at 8.16%.

For `COCC(=O)N[C@H]1C=C[C@H](CC(=O)N2CCCCC2)O[C@H]1CO`, the GFP signal change (wild-type ribosome) was 0.044% (inactive), the OD600 change was found to be 2.08% and the RFP signal change was 0.319%.

As for `Cc1ccc(C(=O)NCC(=O)OCC(=O)Nc2cccc(S(=O)(=O)N3CCCC3)c2)cc1C`, the GFP signal change (wild-type ribosome) was -20.9% (active), the OD600 change was -2.78% and the RFP signal change is -2.48%.

Take `COc1ccc(/C=C2\CCc3ccccc3C2=O)c(OC)c1OC`: the GFP signal change (wild-type ribosome) is -21.9% (active), the OD600 change is -16.9% and the RFP signal change is -4.31%.

Take `C[C@H](CO)N1C[C@H](C)[C@@H](CN(C)C(=O)c2ccncc2)Oc2cc(C3=CCCCC3)ccc2S1(=O)=O`: the GFP signal change (wild-type ribosome) was -1.29% (inactive), the OD600 change came to -9.47% and the RFP signal change was -3.74%.

For `C[C@H](O)C#Cc1ccc([C@H]2[C@H](CO)N3CCCCN(C(=O)c4ccc(F)cc4)C[C@@H]23)cc1`, the GFP signal change (wild-type ribosome) is 4.08% (inactive), the OD600 change was 14.8% and the RFP signal change is 0.514%.
